Data from article PMC7862700, “An all-to-all approach to the identification of sequence-specific readers for epigenetic DNA modifications on cytosine”.

Legend:
Test in all cases: DAPPL (digital affinity profiling via proximity ligation, sequencing); 10 mM Tris-HCl pH 7.5, 50 mM NaCl, 1 mM DTT, 4% glycerol, room temperature, 30 min; GST-TFs on glutathione beads, 16-mer random dsDNA library, 0.1% formaldehyde crosslink after washing; high values mean tight binding
FEV = biological target: T1, FEV (Homo sapiens, UniProt Q99581 1-238); details: protein: recombinant; tags: N-terminal GST; dsDNA, one strand shown
T1 sequence: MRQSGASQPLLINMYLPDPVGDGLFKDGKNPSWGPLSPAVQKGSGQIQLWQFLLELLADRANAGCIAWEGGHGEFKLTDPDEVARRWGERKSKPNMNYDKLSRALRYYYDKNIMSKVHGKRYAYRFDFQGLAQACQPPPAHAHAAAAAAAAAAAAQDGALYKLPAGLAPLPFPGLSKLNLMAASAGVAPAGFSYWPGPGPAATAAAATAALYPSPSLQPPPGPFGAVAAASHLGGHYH
Summary of the method: (§1)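 Each value of binding signal is a hexamer's read frequency for a factor divided by the same hexamer's frequency in the tag-only sample. Barcoded, bead-captured GST fusions of human transcription factors made in yeast were pooled with that sample and incubated with 200 nmole of a random double-stranded 16-mer DNA library in Tris/NaCl/DTT/glycerol buffer at room temperature for 30 min. Washing, 0.1% formaldehyde crosslinking, proximity ligation, PCR and Illumina NextSeq500 sequencing followed.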

ETV5 = ETV5 (Homo sapiens, UniProt P41161 1-510); details: protein: recombinant; tags: N-terminal GST; dsDNA, one strand shown
Summary of the method: as §1

HSF1 = HSF1 (Homo sapiens, UniProt Q00613 1-529); details: protein: recombinant; tags: N-terminal GST; chain copies: 3; dsDNA, one strand shown
Summary of the method: as §1

SPIC = biological target: T2, SPIC (Homo sapiens, UniProt Q8N5J4 1-248); details: protein: recombinant; tags: N-terminal GST; dsDNA, one strand shown
T2 sequence: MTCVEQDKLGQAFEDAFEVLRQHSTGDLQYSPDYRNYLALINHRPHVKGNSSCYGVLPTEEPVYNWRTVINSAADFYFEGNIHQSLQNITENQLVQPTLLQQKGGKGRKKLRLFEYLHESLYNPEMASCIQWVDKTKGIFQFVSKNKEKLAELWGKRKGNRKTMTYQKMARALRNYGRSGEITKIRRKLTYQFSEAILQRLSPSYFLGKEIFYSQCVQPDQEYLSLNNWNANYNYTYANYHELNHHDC
Summary of the method: as §1

ELF4 = ELF4 (Homo sapiens, UniProt Q99607 1-663); details: protein: recombinant; tags: N-terminal GST; dsDNA, one strand shown
Summary of the method: as §1

ELK4 = biological target: T3, ELK4 (Homo sapiens, UniProt P28324-2 1-405); details: protein: recombinant; tags: N-terminal GST; dsDNA, one strand shown
T3 sequence: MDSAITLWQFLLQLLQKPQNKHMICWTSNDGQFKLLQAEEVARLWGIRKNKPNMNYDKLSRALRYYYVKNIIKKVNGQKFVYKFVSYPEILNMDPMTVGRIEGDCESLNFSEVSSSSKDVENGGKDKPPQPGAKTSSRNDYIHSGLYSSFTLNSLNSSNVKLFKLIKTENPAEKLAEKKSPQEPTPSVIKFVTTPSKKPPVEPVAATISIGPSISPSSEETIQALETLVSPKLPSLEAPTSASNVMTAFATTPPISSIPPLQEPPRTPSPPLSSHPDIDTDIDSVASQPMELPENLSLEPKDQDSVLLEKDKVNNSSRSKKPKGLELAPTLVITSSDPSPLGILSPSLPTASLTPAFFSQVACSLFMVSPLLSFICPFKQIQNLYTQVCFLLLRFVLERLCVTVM
Summary of the method: as §1

ETV2 = biological target: T4, ETV2 (Homo sapiens, UniProt O00321 1-342); details: protein: recombinant; tags: N-terminal GST; dsDNA, one strand shown
T4 sequence: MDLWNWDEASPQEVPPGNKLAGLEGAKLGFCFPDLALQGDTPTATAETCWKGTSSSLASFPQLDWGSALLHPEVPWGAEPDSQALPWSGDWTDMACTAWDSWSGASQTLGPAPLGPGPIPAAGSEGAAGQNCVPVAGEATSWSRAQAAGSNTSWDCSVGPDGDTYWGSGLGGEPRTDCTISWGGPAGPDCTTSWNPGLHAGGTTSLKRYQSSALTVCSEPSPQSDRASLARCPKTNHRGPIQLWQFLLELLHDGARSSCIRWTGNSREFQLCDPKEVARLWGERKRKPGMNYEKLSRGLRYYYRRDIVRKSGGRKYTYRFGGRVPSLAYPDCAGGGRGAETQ
Summary of the method: as §1

ELF3 = biological target: T5, ELF3 (Homo sapiens, UniProt P78545 1-371); details: protein: recombinant; tags: N-terminal GST; dsDNA, one strand shown
T5 sequence: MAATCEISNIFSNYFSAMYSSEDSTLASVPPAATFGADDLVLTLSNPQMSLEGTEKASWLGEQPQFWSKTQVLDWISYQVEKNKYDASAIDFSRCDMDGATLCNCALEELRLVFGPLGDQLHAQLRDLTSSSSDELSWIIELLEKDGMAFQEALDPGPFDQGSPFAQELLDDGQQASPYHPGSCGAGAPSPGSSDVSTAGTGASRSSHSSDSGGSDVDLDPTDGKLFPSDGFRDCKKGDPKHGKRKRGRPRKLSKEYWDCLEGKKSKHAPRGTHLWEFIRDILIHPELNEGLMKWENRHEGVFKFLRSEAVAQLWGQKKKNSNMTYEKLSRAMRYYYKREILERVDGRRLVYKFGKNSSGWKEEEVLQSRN
Summary of the method: as §1

CRX = CRX (Homo sapiens, UniProt O43186 1-299); details: protein: recombinant; tags: N-terminal GST; dsDNA, one strand shown
Summary of the method: as §1

ETV1 = ETV1 (Homo sapiens, UniProt P50549 1-477); details: protein: recombinant; tags: N-terminal GST; dsDNA, one strand shown
Summary of the method: as §1

ERF = biological target: T6, ERF (Homo sapiens, UniProt P50548 1-548); details: protein: recombinant; tags: N-terminal GST; dsDNA, one strand shown
T6 sequence: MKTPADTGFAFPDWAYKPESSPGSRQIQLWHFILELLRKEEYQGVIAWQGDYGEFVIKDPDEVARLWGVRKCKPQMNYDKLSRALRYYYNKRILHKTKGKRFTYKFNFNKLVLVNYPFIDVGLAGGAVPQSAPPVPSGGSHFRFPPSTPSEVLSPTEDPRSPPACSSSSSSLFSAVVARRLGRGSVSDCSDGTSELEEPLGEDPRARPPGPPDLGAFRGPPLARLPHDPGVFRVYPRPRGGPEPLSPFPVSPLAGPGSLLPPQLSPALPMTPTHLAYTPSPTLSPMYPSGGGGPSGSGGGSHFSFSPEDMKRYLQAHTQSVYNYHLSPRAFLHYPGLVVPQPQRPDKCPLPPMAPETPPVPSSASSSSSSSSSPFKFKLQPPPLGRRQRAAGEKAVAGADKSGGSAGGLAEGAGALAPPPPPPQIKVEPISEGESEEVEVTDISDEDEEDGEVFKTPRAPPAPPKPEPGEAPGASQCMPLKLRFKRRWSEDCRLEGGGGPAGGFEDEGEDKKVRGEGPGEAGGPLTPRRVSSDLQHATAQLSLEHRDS
Summary of the method: as §1

ETV3L = biological target: T7, ETV3L (Homo sapiens, UniProt Q6ZN32 1-361); details: protein: recombinant; tags: N-terminal GST; dsDNA, one strand shown
T7 sequence: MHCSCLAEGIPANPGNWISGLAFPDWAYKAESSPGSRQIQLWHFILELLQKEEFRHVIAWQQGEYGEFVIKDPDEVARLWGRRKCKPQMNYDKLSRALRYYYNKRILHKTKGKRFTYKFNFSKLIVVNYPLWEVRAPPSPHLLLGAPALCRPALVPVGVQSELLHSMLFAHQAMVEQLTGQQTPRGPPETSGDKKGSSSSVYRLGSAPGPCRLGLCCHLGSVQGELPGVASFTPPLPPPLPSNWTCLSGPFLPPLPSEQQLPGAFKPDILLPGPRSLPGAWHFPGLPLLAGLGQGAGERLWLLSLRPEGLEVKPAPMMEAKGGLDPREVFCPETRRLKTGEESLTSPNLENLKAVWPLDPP
Summary of the method: as §1

ETS2 = biological target: T8, ETS2 (Homo sapiens, UniProt P15036 1-469); details: protein: recombinant; tags: N-terminal GST; dsDNA, one strand shown
T8 sequence: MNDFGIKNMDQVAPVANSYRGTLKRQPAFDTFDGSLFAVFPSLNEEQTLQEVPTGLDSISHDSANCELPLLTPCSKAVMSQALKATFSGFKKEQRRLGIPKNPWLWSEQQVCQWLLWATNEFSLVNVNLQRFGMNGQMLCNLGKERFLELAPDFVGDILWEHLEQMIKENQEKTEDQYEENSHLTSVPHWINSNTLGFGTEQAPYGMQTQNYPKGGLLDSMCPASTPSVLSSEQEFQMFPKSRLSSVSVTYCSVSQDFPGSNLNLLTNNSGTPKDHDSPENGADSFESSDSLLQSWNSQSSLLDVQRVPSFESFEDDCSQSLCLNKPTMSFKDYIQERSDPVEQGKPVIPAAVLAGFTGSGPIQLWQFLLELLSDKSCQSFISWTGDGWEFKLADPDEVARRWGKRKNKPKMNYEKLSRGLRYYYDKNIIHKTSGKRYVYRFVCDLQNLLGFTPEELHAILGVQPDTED
Summary of the method: as §1

SPDEF = biological target: T9, SPDEF (Homo sapiens, UniProt O95238 1-335); details: protein: recombinant; tags: N-terminal GST; dsDNA, one strand shown
T9 sequence: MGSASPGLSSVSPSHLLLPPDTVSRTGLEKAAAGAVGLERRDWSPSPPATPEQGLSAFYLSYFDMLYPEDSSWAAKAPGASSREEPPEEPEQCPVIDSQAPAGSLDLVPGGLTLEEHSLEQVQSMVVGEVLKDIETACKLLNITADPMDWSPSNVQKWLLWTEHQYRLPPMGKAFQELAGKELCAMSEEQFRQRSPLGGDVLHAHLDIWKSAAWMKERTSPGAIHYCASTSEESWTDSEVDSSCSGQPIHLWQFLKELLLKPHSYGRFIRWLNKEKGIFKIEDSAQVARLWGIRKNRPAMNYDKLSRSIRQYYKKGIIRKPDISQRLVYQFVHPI
Summary of the method: as §1

ETV7 = biological target: T10, ETV7 (Homo sapiens, UniProt Q9Y603 1-341); details: protein: recombinant; tags: N-terminal GST; dsDNA, one strand shown
T10 sequence: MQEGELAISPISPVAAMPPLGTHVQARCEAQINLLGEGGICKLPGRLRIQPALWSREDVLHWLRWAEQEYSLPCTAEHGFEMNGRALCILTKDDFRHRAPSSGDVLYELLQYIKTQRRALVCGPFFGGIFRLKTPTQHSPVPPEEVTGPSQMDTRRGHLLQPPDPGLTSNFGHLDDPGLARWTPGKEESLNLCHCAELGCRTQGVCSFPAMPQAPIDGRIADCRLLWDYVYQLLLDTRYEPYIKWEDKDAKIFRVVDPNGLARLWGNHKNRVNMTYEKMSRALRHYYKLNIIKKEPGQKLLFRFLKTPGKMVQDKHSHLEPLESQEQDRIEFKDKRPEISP
Summary of the method: as §1

ELF5 = biological target: T11, ELF5 (Homo sapiens, UniProt Q9UKW6-2 1-255); details: protein: recombinant; tags: N-terminal GST; dsDNA, one strand shown
T11 sequence: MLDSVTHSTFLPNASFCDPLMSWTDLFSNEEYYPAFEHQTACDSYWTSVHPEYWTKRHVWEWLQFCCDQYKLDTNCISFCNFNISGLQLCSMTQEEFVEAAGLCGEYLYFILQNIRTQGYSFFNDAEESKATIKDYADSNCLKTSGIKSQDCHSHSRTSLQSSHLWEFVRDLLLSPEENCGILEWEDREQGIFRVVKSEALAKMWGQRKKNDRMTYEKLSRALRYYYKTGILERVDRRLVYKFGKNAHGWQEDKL
Summary of the method: as §1

ETV3 = biological target: T12, ETV3 (Homo sapiens, UniProt P41162-2 1-143); details: protein: recombinant; tags: N-terminal GST; dsDNA, one strand shown
T12 sequence: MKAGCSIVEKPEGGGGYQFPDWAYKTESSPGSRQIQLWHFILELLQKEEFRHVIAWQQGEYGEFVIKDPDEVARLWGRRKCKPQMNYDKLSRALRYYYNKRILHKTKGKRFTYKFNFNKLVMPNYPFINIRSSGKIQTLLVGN
Summary of the method: as §1

ETV6 = ETV6 (Homo sapiens, UniProt P41212 1-452); details: protein: recombinant; tags: N-terminal GST; dsDNA, one strand shown
Summary of the method: as §1

Chain of ETV5 (P41161 whole entry): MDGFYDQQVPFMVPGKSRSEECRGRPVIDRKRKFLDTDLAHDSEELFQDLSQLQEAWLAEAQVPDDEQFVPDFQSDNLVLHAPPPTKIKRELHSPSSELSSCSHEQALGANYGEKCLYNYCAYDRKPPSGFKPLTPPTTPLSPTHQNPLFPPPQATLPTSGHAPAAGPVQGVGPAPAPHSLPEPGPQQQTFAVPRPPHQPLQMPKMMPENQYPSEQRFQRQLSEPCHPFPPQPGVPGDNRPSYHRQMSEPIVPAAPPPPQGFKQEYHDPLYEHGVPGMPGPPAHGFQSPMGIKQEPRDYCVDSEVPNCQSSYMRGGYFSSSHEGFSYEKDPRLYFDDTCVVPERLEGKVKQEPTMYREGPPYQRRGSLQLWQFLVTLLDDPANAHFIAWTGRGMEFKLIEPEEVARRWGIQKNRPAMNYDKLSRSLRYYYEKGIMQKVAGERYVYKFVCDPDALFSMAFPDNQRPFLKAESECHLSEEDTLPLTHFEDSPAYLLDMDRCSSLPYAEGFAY
Chain of HSF1 (Q00613 whole entry): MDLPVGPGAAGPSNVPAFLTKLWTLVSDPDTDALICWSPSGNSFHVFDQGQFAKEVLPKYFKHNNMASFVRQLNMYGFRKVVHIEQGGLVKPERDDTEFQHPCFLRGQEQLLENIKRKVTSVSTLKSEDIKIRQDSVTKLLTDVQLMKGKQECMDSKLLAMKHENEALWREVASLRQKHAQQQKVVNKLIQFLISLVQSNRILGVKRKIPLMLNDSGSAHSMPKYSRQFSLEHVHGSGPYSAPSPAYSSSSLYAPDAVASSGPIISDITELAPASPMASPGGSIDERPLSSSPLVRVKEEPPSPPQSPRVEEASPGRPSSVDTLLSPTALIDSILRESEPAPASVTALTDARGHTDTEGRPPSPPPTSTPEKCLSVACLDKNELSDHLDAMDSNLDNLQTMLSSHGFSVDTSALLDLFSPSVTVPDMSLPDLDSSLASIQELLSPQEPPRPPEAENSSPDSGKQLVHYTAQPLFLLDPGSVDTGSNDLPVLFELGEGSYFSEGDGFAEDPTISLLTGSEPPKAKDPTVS
Chain of ETV6 (P41212 whole entry): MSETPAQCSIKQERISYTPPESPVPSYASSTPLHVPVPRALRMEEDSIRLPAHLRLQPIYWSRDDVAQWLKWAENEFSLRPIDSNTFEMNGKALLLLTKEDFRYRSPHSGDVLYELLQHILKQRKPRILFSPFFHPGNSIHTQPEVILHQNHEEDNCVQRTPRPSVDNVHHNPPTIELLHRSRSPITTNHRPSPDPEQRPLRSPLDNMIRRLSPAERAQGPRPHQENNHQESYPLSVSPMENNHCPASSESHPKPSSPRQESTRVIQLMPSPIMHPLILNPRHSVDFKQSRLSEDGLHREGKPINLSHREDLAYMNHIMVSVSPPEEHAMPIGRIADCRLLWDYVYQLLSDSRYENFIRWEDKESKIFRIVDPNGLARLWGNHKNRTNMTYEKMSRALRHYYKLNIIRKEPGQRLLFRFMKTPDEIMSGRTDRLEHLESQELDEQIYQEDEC
Chain of ETV1 (P50549 whole entry): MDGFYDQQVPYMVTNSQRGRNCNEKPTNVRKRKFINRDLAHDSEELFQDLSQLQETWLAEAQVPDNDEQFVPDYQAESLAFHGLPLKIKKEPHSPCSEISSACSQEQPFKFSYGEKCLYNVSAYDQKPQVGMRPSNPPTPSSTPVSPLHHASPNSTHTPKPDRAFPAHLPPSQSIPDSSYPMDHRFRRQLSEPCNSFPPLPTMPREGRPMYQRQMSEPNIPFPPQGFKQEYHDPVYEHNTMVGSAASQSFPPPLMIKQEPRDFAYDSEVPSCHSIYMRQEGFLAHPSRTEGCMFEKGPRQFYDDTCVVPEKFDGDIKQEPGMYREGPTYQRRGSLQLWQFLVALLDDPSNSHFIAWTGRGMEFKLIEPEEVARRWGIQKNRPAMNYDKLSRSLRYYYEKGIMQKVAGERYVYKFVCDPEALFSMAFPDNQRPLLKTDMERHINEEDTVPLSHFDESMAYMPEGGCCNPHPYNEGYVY
Chain of ELF4 (Q99607 whole entry): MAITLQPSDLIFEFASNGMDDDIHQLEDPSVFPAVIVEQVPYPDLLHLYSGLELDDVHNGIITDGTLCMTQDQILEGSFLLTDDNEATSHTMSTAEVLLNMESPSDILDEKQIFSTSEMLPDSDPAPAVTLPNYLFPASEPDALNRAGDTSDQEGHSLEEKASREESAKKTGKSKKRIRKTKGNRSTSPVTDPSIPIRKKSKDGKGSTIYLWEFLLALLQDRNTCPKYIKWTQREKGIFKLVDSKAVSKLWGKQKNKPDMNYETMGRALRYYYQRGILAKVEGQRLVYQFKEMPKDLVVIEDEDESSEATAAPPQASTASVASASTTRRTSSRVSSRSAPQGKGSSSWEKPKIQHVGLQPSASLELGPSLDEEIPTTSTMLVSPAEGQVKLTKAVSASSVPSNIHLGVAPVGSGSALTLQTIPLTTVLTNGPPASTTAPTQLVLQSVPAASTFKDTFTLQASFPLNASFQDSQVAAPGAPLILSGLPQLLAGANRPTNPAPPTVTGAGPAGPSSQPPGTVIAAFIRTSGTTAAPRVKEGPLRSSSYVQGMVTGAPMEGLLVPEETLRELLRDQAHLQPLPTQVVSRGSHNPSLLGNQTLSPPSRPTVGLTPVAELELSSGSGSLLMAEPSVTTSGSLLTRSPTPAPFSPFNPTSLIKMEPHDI
Chain of CRX (O43186 whole entry): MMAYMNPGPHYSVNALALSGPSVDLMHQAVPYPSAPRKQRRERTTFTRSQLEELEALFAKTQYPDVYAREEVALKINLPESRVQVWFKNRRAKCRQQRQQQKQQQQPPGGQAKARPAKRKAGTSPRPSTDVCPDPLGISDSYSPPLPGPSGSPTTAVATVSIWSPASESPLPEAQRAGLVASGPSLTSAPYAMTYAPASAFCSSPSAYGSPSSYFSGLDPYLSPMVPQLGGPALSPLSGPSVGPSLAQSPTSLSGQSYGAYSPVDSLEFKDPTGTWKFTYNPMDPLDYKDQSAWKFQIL

AAGTAA
binding signal (FEV): 1.24 fold enrichment (6-mer frequency, TF over GST control) | binding signal (ETV5): 1.32 fold enrichment (6-mer frequency, TF over GST control) | binding signal (HSF1): 1.24 fold enrichment (6-mer frequency, TF over GST control) | binding signal (SPIC): 1.35 fold enrichment (6-mer frequency, TF over GST control) | binding signal (ELF4): 1.27 fold enrichment (6-mer frequency, TF over GST control) | binding signal (ELK4): 1.19 fold enrichment (6-mer frequency, TF over GST control) | binding signal (ETV2): 1.38 fold enrichment (6-mer frequency, TF over GST control) | binding signal (ELF3): 1.42 fold enrichment (6-mer frequency, TF over GST control) | binding signal (CRX): 1.39 fold enrichment (6-mer frequency, TF over GST control) | binding signal (ETV1): 1.31 fold enrichment (6-mer frequency, TF over GST control) | binding signal (ERF): 1.27 fold enrichment (6-mer frequency, TF over GST control) | binding signal (ETV3L): 1.31 fold enrichment (6-mer frequency, TF over GST control) | binding signal (ETS2): 1.27 fold enrichment (6-mer frequency, TF over GST control) | binding signal (SPDEF): 1.23 fold enrichment (6-mer frequency, TF over GST control) | binding signal (ETV7): 1.27 fold enrichment (6-mer frequency, TF over GST control) | binding signal (ELF5): 1.42 fold enrichment (6-mer frequency, TF over GST control) | binding signal (ETV3): 1.28 fold enrichment (6-mer frequency, TF over GST control) | binding signal (ETV6): 1.45 fold enrichment (6-mer frequency, TF over GST control)
